Results taken from PubChem BioAssay (NCATS).
Inconclusive results are not listed. Where a call stands in place of a potency, no number is given. Active and inactive are the calls of the source. The call rests on the fitted dose curve; in most records, active means well fitted curve in the direction sought with a large enough effect; inconclusive means small, poorly fitted or top-dose-only effect, or another doubt; inactive means no such curve, though single readings can be large; an effect the other way counts as inactive or inconclusive.

Experiments:
[1] = qHTS assay for measurement of the activity of small molecule inhibitors on Zika virus induced Caspase-3 activity in human astrocytoma cells (AID 1224859); conditions: SNB-19 ZIKV-induced caspase-3/7, luminescence, 6 h; series mostly up to 45.7 µM
How it was run: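 Readout is luminescence from Caspase-Glo 3/7 added after a 6 h ZIKV infection (2 FFU/cell) of compound-pretreated (1 h) SNB-19 cells; data expressed as % inhibition versus uninfected and infected wells.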

[2] = qHTS assay to identify small molecule inhibitors of chordoma cells - UCH-1 (AID 1259355); conditions: UCH-1 chordoma viability, CellTiter-Glo, 48 h, combination; series mostly up to 46.1 µM; further: nearly all actives have a fitted effect of over 55% in size
How it was run: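 Seed 800 cells per well; incubate overnight at 37 C, 5% CO2. Add test compounds (15 concentrations), then the auranofin–topoisomerase-agent combination. Incubate 48hr, add CellTiter-Glo, wait 30min, read luminescence.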

[3] = qHTS assay to identify small molecule inhibitors of chordoma cells - UCH-2 (AID 1259356); conditions: UCH-2 chordoma viability, CellTiter-Glo ATP luminescence, 48 h; series mostly up to 46.1 µM

Row | SMILES | outcome [1] | Potency [2] | Potency [3]
1 | CCOC(=O)c1cncn1C(C)c1ccccc1 (centres undefined) | inactive | inactive | inactive
2 | Clc1ccc(CO/N=C(\Cn2ccnc2)c2ccc(Cl)cc2Cl)c(Cl)c1 | inactive |  | inactive
3 | Cc1c(Cl)c(=O)oc2cc(OP(=O)(OCCCl)OCCCl)ccc12 |  | inactive | inactive
4 | O=C(CCCN1CCC(n2c(=O)[nH]c3ccccc32)CC1)c1ccc(F)cc1 | inactive | inactive | inactive
5 | CCC1(c2cccc(O)c2)CCCCN(C)C1 (centres undefined) |  | inactive | inactive
6 | CCN(Cc1ccc(Cl)nc1)/C(=C/[N+](=O)[O-])NC |  | inactive | inactive
